In test [1] the target is Lysosomal acid glucosylceramidase (Homo sapiens) (UniProt P04062). Kind of test: Glucocerebrosidase-p2 (AID 348; in the data active = potency below about 10 µM; note: potency is the fitted concentration of half-maximal effect). The settings on record: purified GBA, blue fluorogenic substrate, 40 min. Summed up:
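Compounds titrated from 0.6 nM upwards against 0.2 nM enzyme in pH 5.9 citric acid/KH2PO4, taurocholate, tween-20; blue fluorogenic substrate 80 uM, 40 min room temperature, stopped and read Ex 365/Em 440 for AC50.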

Test [2] in a line: AP1 Signaling Pathway (AID 357; active = well fitted curve in either direction with a large enough effect, not every such curve was filed as active;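 note: ME-180 reporter cells stimulated with EGF at its EC50 level; % is set by controls: 0 for no effect and ±100 for the full control effect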). The settings on record: ME-180 AP-1-bla reporter, EGF-induced, beta-lactamase ratio, 5 h; at 7.69 µM (top of the series) unless noted. Summed up:
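Modulation of EGF-driven AP-1 transcription was assessed with a beta-lactamase reporter in ME-180 cells. Compound and EC50 EGF were co-incubated 5 hours at 37 °C before 2.5-hour CCF4 loading at room temperature and dual-emission reading.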

Test [3] concerns the target Cytochrome P450 1A2 (Homo sapiens) (UniProt P05177). Kind of test: p450-cyp1a2 (AID 410; calls by dose curve; note: potency is the fitted concentration of half-maximal effect). The settings on record: recombinant CYP1A2, luciferin-ME demethylation, luminescence; series mostly up to 57 µM. Summed up: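 20nM CYP1A2 with 100uM Luciferin-ME (at Km) in 100mM KPO4; compound preincubated 10 min, NADPH regeneration added, 60 min at room temperature. Luciferin quantified by luminescence after detection reagent; normalized to 57 uM furafylline.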

A short description of test [4]: NFAT Signaling Pathway (AID 444; active = well fitted curve in either direction with a large enough effect, not every such curve was filed as active;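 note: carbachol stimulus at about its EC50 of 1 µM final; % is set by controls: 0 for no effect and ±100 for the full control effect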). The settings on record: Jurkat NFAT-bla M1, carbachol, beta-lactamase ratio, 5 h; at 7.69 µM (top of the series) unless noted. Summed up: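 Jurkat cells with NFAT-driven β-lactamase reporter and co-expressed M1 receptor, stimulated with carbachol (final 1 uM, ~EC50), compound titration, 5 h at 37 °C. CCF4 loaded 1 h at RT; 460/530 nm ratio gave %activity and AC50.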

Test [5] is described as follows: Stat Signaling Pathway (AID 446; active = well fitted curve in either direction with a large enough effect, not every such curve was filed as active;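 note: ME-180 cervical cancer cells given 40 pM IL-6 alongside compound; SIE-controlled beta-lactamase reporter measured as 460/530 nm FRET emission ratio; % is set by controls: 0 for no effect and ±100 for the full control effect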). The settings on record: ME-180 (cervical carcinoma) SIE beta-lactamase reporter, IL-6 stimulated, 5 h; at 7.69 µM (top of the series) unless noted. Summed up: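 IL-6/STAT signaling read in ME-180 cells via an SIE beta-lactamase reporter. Stimulus was 40 pM IL-6 (its AC50) for 5 hrs, so both activation and inhibition register.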
For test [6], the target named is Glucocorticoid receptor (Homo sapiens) (UniProt P04150). Briefly: GR-GFP Redistribution (AID 450;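 active = compounds whose dose series gives a full or clear partial fitted curve of increased nuclear translocation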; note: potency is the fitted concentration of half-maximal effect). The settings on record: U2OS GR-GFP nuclear translocation, laser cytometry, 2 h.
Test [7] has the same target. Briefly: GR-EFC Redistribution (AID 451; calls by dose curve; note: potency is the fitted concentration of half-maximal effect). The settings on record: CHO-K1 GR-EFC translocation, beta-gal luminescence, 2 h. Summed up: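 CHO-K1 cells expressing nuclear EA and GR-ED fragments of b-gal; compounds titrated up to 46 uM final, 2 h at 37 C. GR nuclear translocation read as complemented b-gal luminescence after 1 h RT detection.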
Test [8] concerns the target Mitogen-activated protein kinase 10 (Mus musculus) (UniProt Q61831). Briefly: JNK3 AlphaScreen Assay (AID 530; active = well fitted curve in either direction with a large enough effect, not every such curve was filed as active;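 note: kinase came from lysate of stimulated human HepG2 cells; signal reports phosphorylation of biotinylated GST-cJun 1-79 at Ser73 with 10 µM ATP; % is set by controls: 0 for no effect and ±100 for the full control effect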). The settings on record: JNK3 lysate, c-Jun phosphorylation; series mostly up to 57.1 µM. Summed up:
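Pre-activated (IL-1β/TNFα) JNK3 in HepG2 lysates phosphorylates biotin-GST-cJun(1-79), 10 uM ATP; anti-phospho-cJun(Ser73) AlphaScreen read at room temperature, pH 7.6 Tris buffer. Compounds pre-incubated 15 min as titrations.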

The target in test [9] is 3',5'-cyclic-AMP phosphodiesterase 4B (Homo sapiens) (UniProt Q07343). Briefly: qHTS Assay for Inhibitors of PDE-IV (AID 607; active = well fitted activation curve with a large enough effect in the main read-out, with a control signal flat, not every such curve was filed as active; note: % of control where 0% means no effect). The settings on record: HEK293 ACTOne CNG channel cells, membrane potential fluorescence; series mostly up to 22.9 µM. Summed up: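 Live HEK293 cells with a modified cyclic nucleotide-gated (CNG) channel report intracellular cAMP via membrane-potential dye fluorescence (ex 535/em 590 nm). Endogenous PDE-IV was targeted. Compounds were tested at up to 22.9 uM final; RO 20-1724 100 uM served as control.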

Test [10] deals with Cytochrome P450 3A4 (Homo sapiens) (UniProt P08684). Briefly: qHTS Assay for Inhibitors and Substrates of Cytochrome P450 3A4 (AID 884). Note: potency is the fitted concentration of half-maximal effect; nearly all actives have a fitted effect of over 50% in size. The settings on record: recombinant CYP3A4, Luciferin-PPXE luminescence; series mostly up to 57.1 µM. Summed up:
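20 nM human CYP3A4 with 25 uM Luciferin-PPXE (at KM) in 200 mM KPO4, preincubated 10 min with compound; NADPH regeneration started a 60 min RT reaction. Luciferin detected by luminescence, normalized to 57 uM ketoconazole as full inhibition.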

Test [11] has the same target. Briefly: qHTS Assay for Activators of Cytochrome P450 3A4 (AID 885). Note: nearly all actives have a fitted effect of over 65% in size. The settings on record: recombinant CYP3A4, Luciferin-PPXE luminescence, 60 min; series mostly up to 57.1 µM. Summed up: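 Quantitative HTS format: compounds preincubated with 20nM human CYP3A4 and Luciferin-PPXE substrate at KM, reaction started by NADPH regeneration, stopped after 60 min, luciferase luminescence read 20 min later.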

The target of test [12] is Cytochrome P450 2D6 (Homo sapiens) (UniProt P10635). Kind of test: qHTS Assay for Inhibitors and Substrates of Cytochrome P450 2D6 (AID 891). Note: potency is the fitted concentration of half-maximal effect; nearly all actives have a fitted effect of over 60% in size. The settings on record: recombinant CYP2D6, luciferin-ME EGE luminescence; series mostly up to 57.1 µM. Summed up: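 Human CYP2D6 (5 nM) with 30 uM Luciferin-ME EGE (at Km) in 100 mM KPO4, compound preincubated 10 min, then NADPH regeneration system for 60 min at room temperature. Luciferin read by luminescence; normalized to 1.43 uM quinidine.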

The target in test [13] is Cytochrome P450 2C19 (Homo sapiens) (UniProt P33261). Kind of test: qHTS Assay for Inhibitors and Substrates of Cytochrome P450 2C19 (AID 899). Note: nearly all actives have a fitted effect of over 60% in size. Note: potency is the fitted concentration of half-maximal effect. The settings on record: recombinant CYP2C19, luciferin-H EGE luminescence; series mostly up to 57.1 µM. Summed up: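 5 nM human CYP2C19 with 10uM Luciferin-H EGE (at KM) in 50mM KPO4, compound preincubated 10 min at 37C, then NADPH regeneration for 60 min at 37C. Luciferin read by luminescence after detection reagent; normalized to 57uM ketoconazole as full inhibition.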

The nature of test [14]: Confirmation and Secondary Assay for Modulators of Hemoglobin Beta Chain Splicing at IVS2 654 locus (AID 910).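 Note: HeLa cells stably carrying EGFP split by mutant beta-globin IVS2-654 intron; % of control where 0% means no effect.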 The settings on record: HeLa EGFP-654 splicing reporter, GFP fluorescence, 48 h; series mostly up to 38.3 µM. Summed up:
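HeLa cells stably expressing EGFP interrupted by β-globin IVS2-654 intron, seeded overnight in Opti-MEM/2% FCS, then treated 2 days at 37 °C. Restored splicing read as total peak GFP intensity per well by laser scanning cytometry (488 nm excitation, 500–520 nm emission); 500 nM antisense PNA as control.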

Test [15] in a line: Confirmation and Secondary Assay for Modulators of Hemoglobin Beta Chain Splicing at IVS2 705 locus (AID 930).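 Note: HeLa cells stably expressing the EGFP-705 splicing reporter; GFP fluorescence per well restored by corrected splicing of the IVS2-705 intron in EGFP; % of control where 0% means no effect.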 The settings on record: HeLa EGFP-705 splicing reporter, GFP fluorescence, 48 h; series mostly up to 38.3 µM. Summed up:
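HeLa cells stably carrying EGFP interrupted by mutant beta-globin intron 2 (IVS2-705) treated 2 days at 37C with compound; 500 nM antisense PNA as control. Correct splicing read as total peak GFP intensity per well by laser-scanning cytometry.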

Test [16] is described as follows: qHTS Assay for Lipid Storage Modulators (AID 1519; calls by dose curve). The settings on record: Drosophila S3 cells, BODIPY lipid droplet/cell ratio, laser cytometry, cells loaded with oleic acid; for activity change, negative = inhibition: at 57.5 µM (top of the series). Summed up:
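Cells seeded at 5,000 per well were treated with compounds over a concentration series and loaded with oleic acid (400 uM, as added). Lipid droplet fluorescence (488 nm excitation, 500-530 nm channel) was read by laser-scanning cytometry and normalized to 20 uM Triacsin C.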

Test [17] in a line: Primary qHTS for inhibitors of nuclear receptor binding SET domain protein 2 (NSD2) in an isogenic RCH-ACV NSD2 p.E1099K mutant (9B) (AID 1645876). Note: potency is the fitted concentration of half-maximal effect; nearly all actives have a fitted effect of over 70% in size. The settings on record: RCH-ACV NSD2 E1099K (9B) viability, CellTiter-Glo, 72 h; series mostly up to 44.9 µM.
Test [18] can be described thus: Primary qHTS for inhibitors of nuclear receptor binding SET domain protein 2 (NSD2) in an RCH-ACV wild type WT cells (2C) (AID 1645877). Note: potency is the fitted concentration of half-maximal effect; nearly all actives have a fitted effect of over 70% in size. The settings on record: RCH-ACV (leukaemia line) NSD2 WT (2C) viability, CellTiter-Glo, 72 h; series mostly up to 44.9 µM.
Test [19] can be described thus: NCATS anti-infectives library activity on HEK293 viability as a counter-qHTS vs the C. elegans viability qHTS (AID 1745854). The settings on record: HEK293 viability counter-screen; series mostly up to 41.8 µM. Summed up:
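HEK293 cells (1,500/well) exposed 24 hr at 37C to 1:5 titrations, up to 41.7 uM final; counter-screen to a C. elegans viability qHTS. Viability by CellTiter-Glo luminescence after 10 min at room temperature; digitonin as control.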

Test [20] deals with Phospholipid hydroperoxide glutathione peroxidase GPX4 (Homo sapiens) (UniProt P36969). Briefly: Primary qHTS Assay for Inhibitors of Recombinant Selenoprotein Glutathione Peroxidase 4 (GPX4) (AID 1845192). Note: nearly all actives have a fitted effect of over 65% in size. The settings on record: recombinant GPX4, GR-coupled NADPH fluorescence, 15 min; series mostly up to 50 µM. Summed up:
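GR-coupled assay: recombinant GPX4 preincubated 30 min with compound at room temperature; final 200 nM GPX4, 1 mM GSH, 0.5 mM cumene hydroperoxide, 0.5 mM NADPH, 100 nM GR, 0.01% BSA, pH 7.5 Tris. NADPH fluorescence (340/450 nm) read at 0 and 15 min.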

The nature of test [21]: qHTS drug screen for cell cycle checkpoint inhibitors in PARPi-resistant BRCA-mutant ovarian cancer cell lines. (AID 1963452; calls by dose curve). The settings on record: PEO1/OlaR viability, CellTiter-Glo luminescence, 96 h, stronger effect = lower value. Summed up:
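PEO1, PEO4 and PEO1/OlaR ovarian cancer cells, 600 per well, exposed 96 h at 37C to a dilution series. Viability read by CellTiter-Glo luminescence, normalized to DMSO and empty wells; activity summarized as Z-AUC.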

Test [22] deals with Dual specificity protein kinase CLK4 (Homo sapiens) (UniProt Q9HAZ1). Briefly: qHTS Assay for Inhibitors of CDC-like Kinase 4 (ADP-Glo Assay) (AID 1771). Note: % is set by controls: 0 for no effect and ±100 for the full control effect; nearly all actives have a fitted effect of over 70% in size. The settings on record: recombinant CLK4, ADP-Glo luminescence; series mostly up to 80 µM. Summed up:
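25 nM Clk4 with 100 uM RS repeat peptide and 1 uM ATP (final) in buffer with 2 mM MgCl2, 0.5 mM EGTA, 2.5 mM DTT, 0.01% Triton X-100; 1 h at room temperature; ADP-Glo luminescence for ADP formed.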

Test [23] shares this target. Kind of test: qHTS Assay for Inhibitors of CDC-like Kinase 4 (ADP-FP Assay) (AID 1795). Note: % is set by controls: 0 for no effect and ±100 for the full control effect; nearly all actives have a fitted effect of over 60% in size. The settings on record: Transcreener ADP fluorescence polarization; series mostly up to 50 µM. Summed up: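 Recombinant human Clk4 (6.25 nM) phosphorylated RS repeat peptide (100 uM) with 1 uM ATP in Tris pH 7.5/MgCl2/EGTA/DTT/Triton buffer for one hour. ADP was quantified by Transcreener competitive fluorescence polarization against an ADP calibration curve.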

The target of test [24] is Ubiquitin carboxyl-terminal hydrolase 1 (Homo sapiens) (UniProt O94782). Briefly: Inhibitors of USP1/UAF1: Pilot qHTS (AID 504865).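 Note: rhodamine fluorescence freed from ubiquitin-rhodamine substrate followed over time; top concentration of the series differs between compounds; % is set by controls: 0 for no effect and ±100 for the full control effect; nearly all actives have a fitted effect of over 35% in size.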 The settings on record: purified USP1/UAF1, Ub-rhodamine cleavage fluorescence; series mostly up to 54.9 µM. Summed up: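 USP1/UAF1 complex (1nM) preincubated with compound 15 min at room temperature, then Ub-Rho substrate (150nM final) added. Fluorescence read kinetically at 480/540 nm, 6 reads every 60 seconds. Buffer: 50mM HEPES pH 7.8, 0.5mM EDTA, 0.1 mg/ml BSA, 1mM TCEP, 0.01% Tween-20.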

Where [25] appears, read: measured here: cell count channel max response.
[26] abbreviates: measured here: lipid channel max response.

Results filed as inconclusive are left out. Calls of active or inactive are those of the source. Unless noted, calls come from the whole dose curve; as a rule, active = well fitted curve in the direction sought with a large enough effect; inconclusive = small, poorly fitted or top-dose-only effect, or another doubt; inactive = no such curve, though single readings can be large; an effect the other way counts as inactive or inconclusive. Bounds are passed on as bounds.

Sequence of Glucocorticoid receptor (Homo sapiens) (P04150 whole entry, looked up, the tested form may be a part): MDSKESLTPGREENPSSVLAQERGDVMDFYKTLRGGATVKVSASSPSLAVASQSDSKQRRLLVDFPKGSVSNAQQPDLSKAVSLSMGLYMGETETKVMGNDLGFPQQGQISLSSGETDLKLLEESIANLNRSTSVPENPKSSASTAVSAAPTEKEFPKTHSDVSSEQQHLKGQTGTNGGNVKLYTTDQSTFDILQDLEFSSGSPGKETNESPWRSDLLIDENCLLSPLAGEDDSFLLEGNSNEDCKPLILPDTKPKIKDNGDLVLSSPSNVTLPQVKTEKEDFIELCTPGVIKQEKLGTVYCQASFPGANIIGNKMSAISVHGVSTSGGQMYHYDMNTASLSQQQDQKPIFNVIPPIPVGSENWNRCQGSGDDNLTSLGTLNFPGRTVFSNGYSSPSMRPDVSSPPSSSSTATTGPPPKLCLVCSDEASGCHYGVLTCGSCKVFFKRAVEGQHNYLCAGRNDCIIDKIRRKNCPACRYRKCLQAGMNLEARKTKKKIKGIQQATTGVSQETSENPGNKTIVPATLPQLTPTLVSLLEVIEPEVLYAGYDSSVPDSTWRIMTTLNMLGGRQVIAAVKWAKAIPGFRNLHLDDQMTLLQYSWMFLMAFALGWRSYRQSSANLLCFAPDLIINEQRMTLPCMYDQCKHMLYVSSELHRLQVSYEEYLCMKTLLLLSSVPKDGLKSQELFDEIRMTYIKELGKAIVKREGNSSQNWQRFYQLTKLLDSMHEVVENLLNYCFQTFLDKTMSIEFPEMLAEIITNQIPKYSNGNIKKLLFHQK
Sequence of 3',5'-cyclic-AMP phosphodiesterase 4B (Homo sapiens) (Q07343 whole entry, looked up): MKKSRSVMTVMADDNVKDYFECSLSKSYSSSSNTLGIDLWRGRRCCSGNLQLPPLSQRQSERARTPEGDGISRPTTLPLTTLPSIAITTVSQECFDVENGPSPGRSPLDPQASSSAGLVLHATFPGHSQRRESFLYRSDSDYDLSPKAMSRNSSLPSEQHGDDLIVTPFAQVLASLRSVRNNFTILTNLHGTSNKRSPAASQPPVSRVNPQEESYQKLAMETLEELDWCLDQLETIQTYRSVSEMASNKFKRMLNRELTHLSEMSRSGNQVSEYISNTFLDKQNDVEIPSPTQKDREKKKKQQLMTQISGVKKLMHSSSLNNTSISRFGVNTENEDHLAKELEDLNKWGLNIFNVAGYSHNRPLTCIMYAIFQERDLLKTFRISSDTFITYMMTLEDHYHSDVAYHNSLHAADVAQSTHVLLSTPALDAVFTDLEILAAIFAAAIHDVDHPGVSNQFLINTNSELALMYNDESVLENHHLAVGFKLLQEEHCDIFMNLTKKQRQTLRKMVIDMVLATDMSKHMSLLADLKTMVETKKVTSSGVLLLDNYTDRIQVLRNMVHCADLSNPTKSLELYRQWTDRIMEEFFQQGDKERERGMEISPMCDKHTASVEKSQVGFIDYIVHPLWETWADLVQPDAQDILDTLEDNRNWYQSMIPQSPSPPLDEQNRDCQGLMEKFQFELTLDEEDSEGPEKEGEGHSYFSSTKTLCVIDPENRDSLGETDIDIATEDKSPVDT
Sequence of Cytochrome P450 3A4 (Homo sapiens) (P08684 whole entry, looked up): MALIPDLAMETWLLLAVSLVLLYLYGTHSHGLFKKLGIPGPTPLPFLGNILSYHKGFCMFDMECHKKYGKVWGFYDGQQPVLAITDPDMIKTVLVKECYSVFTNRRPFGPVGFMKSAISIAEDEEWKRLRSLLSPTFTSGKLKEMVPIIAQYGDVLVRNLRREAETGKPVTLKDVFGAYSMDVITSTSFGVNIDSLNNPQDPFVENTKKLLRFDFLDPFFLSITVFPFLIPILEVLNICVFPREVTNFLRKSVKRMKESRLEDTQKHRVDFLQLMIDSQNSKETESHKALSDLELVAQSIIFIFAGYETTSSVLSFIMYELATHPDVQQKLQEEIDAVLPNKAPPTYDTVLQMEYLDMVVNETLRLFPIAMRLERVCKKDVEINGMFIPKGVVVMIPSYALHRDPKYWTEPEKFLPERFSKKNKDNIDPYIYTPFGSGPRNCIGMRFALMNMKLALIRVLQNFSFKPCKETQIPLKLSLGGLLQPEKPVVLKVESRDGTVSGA
Sequence of Lysosomal acid glucosylceramidase (Homo sapiens) (P04062 whole entry, looked up): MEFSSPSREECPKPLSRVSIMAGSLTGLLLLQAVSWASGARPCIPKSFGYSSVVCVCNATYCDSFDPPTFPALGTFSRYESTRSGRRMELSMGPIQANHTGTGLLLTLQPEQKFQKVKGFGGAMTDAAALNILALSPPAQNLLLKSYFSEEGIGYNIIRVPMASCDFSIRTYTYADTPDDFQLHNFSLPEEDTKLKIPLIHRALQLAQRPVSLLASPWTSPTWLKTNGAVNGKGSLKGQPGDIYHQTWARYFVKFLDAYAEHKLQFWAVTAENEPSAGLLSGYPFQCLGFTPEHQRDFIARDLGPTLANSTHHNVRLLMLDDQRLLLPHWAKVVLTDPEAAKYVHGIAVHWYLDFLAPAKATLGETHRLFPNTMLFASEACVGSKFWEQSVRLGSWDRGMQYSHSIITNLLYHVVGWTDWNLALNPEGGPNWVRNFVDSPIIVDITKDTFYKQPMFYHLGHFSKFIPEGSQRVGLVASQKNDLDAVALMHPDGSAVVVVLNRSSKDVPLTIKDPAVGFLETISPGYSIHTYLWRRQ
Sequence of Cytochrome P450 2C19 (Homo sapiens) (P33261 whole entry, looked up): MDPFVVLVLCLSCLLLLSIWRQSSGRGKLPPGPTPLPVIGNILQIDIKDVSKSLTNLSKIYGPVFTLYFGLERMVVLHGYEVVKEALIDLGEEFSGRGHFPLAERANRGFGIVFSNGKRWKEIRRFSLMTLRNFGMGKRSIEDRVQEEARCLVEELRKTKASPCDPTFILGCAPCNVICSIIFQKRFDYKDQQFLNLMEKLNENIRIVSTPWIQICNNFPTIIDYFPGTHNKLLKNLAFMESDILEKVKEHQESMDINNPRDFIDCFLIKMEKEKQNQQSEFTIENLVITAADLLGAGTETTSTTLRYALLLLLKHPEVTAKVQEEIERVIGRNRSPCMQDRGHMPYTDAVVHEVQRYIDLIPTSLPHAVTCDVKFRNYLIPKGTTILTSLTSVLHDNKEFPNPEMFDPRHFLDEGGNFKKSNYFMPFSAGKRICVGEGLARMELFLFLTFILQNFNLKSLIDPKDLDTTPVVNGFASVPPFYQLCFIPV
Sequence of Dual specificity protein kinase CLK4 (Homo sapiens) (Q9HAZ1 whole entry, looked up): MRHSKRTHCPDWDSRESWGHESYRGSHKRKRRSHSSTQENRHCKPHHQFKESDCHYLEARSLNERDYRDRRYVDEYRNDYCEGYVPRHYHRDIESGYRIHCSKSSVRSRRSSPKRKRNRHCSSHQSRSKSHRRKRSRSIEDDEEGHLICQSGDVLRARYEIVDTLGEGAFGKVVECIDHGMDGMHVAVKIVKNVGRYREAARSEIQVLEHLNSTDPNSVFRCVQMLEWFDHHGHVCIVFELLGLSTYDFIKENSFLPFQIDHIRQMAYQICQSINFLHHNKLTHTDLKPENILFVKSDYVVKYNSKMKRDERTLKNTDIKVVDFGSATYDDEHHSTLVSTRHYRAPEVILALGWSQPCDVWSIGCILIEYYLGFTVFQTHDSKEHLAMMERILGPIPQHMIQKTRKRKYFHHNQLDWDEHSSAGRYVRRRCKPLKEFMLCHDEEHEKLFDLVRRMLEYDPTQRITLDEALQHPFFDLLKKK
Sequence of Ubiquitin carboxyl-terminal hydrolase 1 (Homo sapiens) (O94782 whole entry, looked up): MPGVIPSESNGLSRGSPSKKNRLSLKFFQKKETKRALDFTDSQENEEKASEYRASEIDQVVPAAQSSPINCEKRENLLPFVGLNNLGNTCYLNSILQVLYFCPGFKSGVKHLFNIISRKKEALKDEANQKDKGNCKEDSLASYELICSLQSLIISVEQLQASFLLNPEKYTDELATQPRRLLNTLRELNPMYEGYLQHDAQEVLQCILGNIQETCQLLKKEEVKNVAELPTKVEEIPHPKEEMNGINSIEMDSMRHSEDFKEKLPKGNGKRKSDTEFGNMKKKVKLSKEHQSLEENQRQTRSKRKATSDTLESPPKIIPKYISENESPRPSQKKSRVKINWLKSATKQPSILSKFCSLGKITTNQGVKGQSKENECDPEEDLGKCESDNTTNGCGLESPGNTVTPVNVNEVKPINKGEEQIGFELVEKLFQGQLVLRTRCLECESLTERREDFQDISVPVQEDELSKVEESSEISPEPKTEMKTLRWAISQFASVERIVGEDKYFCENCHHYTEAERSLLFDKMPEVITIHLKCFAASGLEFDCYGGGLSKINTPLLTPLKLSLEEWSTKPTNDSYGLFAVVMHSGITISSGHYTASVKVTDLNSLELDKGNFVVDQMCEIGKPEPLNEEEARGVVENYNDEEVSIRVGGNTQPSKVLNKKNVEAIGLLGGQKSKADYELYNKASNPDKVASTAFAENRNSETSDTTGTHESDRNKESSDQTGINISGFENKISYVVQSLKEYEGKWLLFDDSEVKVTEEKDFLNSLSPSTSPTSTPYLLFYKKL
Sequence of Cytochrome P450 1A2 (Homo sapiens) (P05177 whole entry, looked up): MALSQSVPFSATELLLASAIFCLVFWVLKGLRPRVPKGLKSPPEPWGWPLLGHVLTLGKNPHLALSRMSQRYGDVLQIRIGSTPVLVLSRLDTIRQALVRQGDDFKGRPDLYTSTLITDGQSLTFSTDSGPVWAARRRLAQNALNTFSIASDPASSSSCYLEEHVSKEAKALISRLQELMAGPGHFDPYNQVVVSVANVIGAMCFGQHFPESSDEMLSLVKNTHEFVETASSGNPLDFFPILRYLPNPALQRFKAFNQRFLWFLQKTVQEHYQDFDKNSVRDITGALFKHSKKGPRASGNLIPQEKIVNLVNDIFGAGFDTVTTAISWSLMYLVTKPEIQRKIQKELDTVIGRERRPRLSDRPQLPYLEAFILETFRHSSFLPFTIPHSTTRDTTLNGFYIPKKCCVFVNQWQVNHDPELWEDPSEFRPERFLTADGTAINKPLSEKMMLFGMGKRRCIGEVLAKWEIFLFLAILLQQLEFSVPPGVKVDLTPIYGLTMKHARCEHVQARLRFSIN
Sequence of Phospholipid hydroperoxide glutathione peroxidase GPX4 (Homo sapiens) (P36969 whole entry, looked up): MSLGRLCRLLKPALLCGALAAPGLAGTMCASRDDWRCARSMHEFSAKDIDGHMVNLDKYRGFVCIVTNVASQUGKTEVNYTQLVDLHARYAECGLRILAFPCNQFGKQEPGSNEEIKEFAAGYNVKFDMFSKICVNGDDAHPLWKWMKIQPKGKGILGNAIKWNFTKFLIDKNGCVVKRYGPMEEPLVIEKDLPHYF

Consider `Cc1cccc(CNc2ccnc(-c3cccnc3)n2)c1`, for which the Potency in test [1] is > 11.4 µM (inactive); in test [3], 0.126 µM (active); in test [6] it was > 46 µM (inactive); in [7] it was > 46 µM (inactive); in test [10], 0.501 µM (active); in test [12], 0.631 µM (active). Further, in test [13], the Potency was 2.51 µM (active). In addition, the figures for the activity change, negative = inhibition in [2], in test [4] and in test [16] were -18.1% (inactive), 10.6% (inactive) and 8.22% (inactive), respectively. Besides, the activity, negative = inhibition in test [5] was 1.1% (inactive). Besides, the call in test [8], in test [14] and in test [15] was inactive. Besides, the Potency result in test [9] and in test [11] was “inactive” each time. Further, the max response in test [16] (setting [25]) is -7.71%; in [16] (setting [26]), -5.64%.
As for `CNC(=O)[C@@H](NC(=O)[C@H](CC(C)C)[C@H](O)C(=O)NO)C(C)(C)C`, the Potency in test [17] was 18.6 µM (active); in test [18] it was 13.2 µM (active). Also, the Potency entry in test [19] and in [20] was “inactive” each time. The results for the Z-AUC in [21], in test [21] (measured here: PEO1 parental Z-AUC) and in test [21] (measured here: PEO4 Z-AUC) were 1.14 (inactive), 0.454 and 0.976, respectively.
For the molecule `FC(F)(F)c1ccccc1-c1nc(NC2CCNCC2)c2ccccc2n1`, the Potency in test [1] was > 11.4 µM (inactive); in [6], > 46 µM (inactive); in test [7], > 46 µM (inactive). The activity change, negative = inhibition is 9.18% (inactive) in [2], 7.17% (inactive) in [4] and 1.75% (inactive) in test [16]. In addition, in test [5], the activity, negative = inhibition was 1.97% (inactive). In test [8], the outcome was inactive. In addition, the Potency entry in test [9], in test [13], in [22], in test [23] and in [24] was “inactive” in each case. Further, the values for the max response in test [16] (setting [25]) and in test [16] (setting [26]) were 19.6% and 17.3%, respectively.

The values are drawn from PubChem BioAssay (NCATS).
